Legend:
Conditions in all cases: concentration: 1 μM, replicates: in singlicate; n = 1
MEK1 = system: T1, MEK1
T1 construct: gene MAP2K1

MEK2 = system: T2, MEK2
T2 construct: gene MAP2K2

MEK3 = system: T3, MEK3
T3 construct: gene MAP2K3

MEK4 = system: T4, MEK4
T4 construct: gene MAP2K4

MEK5 = system: T5, MEK5
T5 construct: gene MAP2K5

MEK6 = system: T6, MEK6
T6 construct: gene MAP2K6

MELK = system: MELK
MERTK = system: MERTK
MET = system: MET
MINK = system: T7, MINK
T7 construct: gene MINK1

MKK7 = system: MKK7
MKNK1 = system: MKNK1
MKNK2 = system: MKNK2
MLCK = system: T8, MLCK
T8 construct: gene MYLK3

MLK1 = system: T9, MLK1
T9 construct: gene MAP3K9

MLK2 = system: MLK2
MLK3 = system: MLK3
MRCKA = system: MRCKA
MRCKB = system: T10, MRCKB
T10 construct: gene CDC42BPB

MST1R = system: MST1R
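Also: KINOMEscan kinase panel screen.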

Structure (SMILES) | %Inh (MEK1) | %Inh (MEK2) | %Inh (MEK3) | %Inh (MEK4) | %Inh (MEK5) | %Inh (MEK6) | %Inh (MELK) | %Inh (MERTK) | %Inh (MET) | %Inh (MINK) | %Inh (MKK7) | %Inh (MKNK1) | %Inh (MKNK2) | %Inh (MLCK) | %Inh (MLK1) | %Inh (MLK2) | %Inh (MLK3) | %Inh (MRCKA) | %Inh (MRCKB) | %Inh (MST1R)
Cc1cccc(-c2nc(-c3ccc(S(C)(=O)=O)cc3)sc2-c2ccncc2)c1 | 2% | 1% | 0% | 27% | 12% | 14% | 5% | 12% | 10% | 16% | 20% | 0% | 13% | 0% | 0% | 33% | 27% | 0% | 0% | 23%
Fc1ccc(-c2ncn(CCCN3CCOCC3)c2-c2cccnc2)cc1 [SB-211743] | 27% | 44% | 26% | 15% | 15% | 0% | 0% | 4% | 0% | 16% | 8% | 0% | 0% | 0% | 0% | 39% | 17% | 0% | 19% | 0%
COC(=O)Nc1nc2cc(Oc3ccc(NC(=O)Nc4cc(F)ccc4F)cc3)ccc2[nH]1.Cl [GW701424] | 0% | 0% | 0% | 15% | 12% | 0% | 10% | 90.8% | 40% | 5% | 0% | 23% | 12% | 0% | 0% | 0% | 0% | 16% | 0% | 29%
CNc1ncnc2[nH]ncc12 [SKF-18355] | 13% | 40% | 31% | 18% | 55% | 10% | 0% | 0% | 0% | 18% | 0% | 0% | 0% | 1% | 1% | 0% | 2% | 0% | 0% | 0%
COc1ccc(Nc2ncc(C#N)c(Nc3ccccc3C(N)=O)n2)cc1N1CCN(C)CC1.Cl [GSK1558669] | 85% | 92.6% | 89% | 92.5% | 100% | 79% | 100% | 100% | 92% | 98.7% | 0% | 30% | 98.2% | 99.7% | 98.7% | 100% | 100% | 44% | 87% | 86%
Cc1nnc(-c2ccc3ncc(-c4ccc(S(C)=O)cc4)n3c2)o1 (centres unmarked) | 9% | 9% | 6% | 24% | 42% | 0% | 4% | 0% | 15% | 0% | 18% | 0% | 35% | 0% | 0% | 0% | 0% | 9% | 0% | 0%
c1ccc(-c2n[nH]cc2-c2ccnc3ccccc23)nc1 [GW271431] | 0% | 0% | 0% | 32% | 30% | 0% | 10% | 34% | 0% | 54% | 0% | 6% | 7% | 10% | 0% | 0% | 22% | 28% | 13% | 32%
N#Cc1ccc(-c2cc(-c3c[nH]nc3-c3ccccn3)ccn2)cc1 [GW693028] | 0% | 0% | 0% | 1% | 13% | 0% | 0% | 15% | 0% | 76% | 0% | 7% | 14% | 0% | 0% | 6% | 0% | 0% | 0% | 26%
Cc1nnc(-c2ccc3occ(-c4ccc(C(C)O)cc4)c3c2)o1 (centres unmarked) | 10% | 24% | 11% | 15% | 8% | 8% | 12% | 3% | 5% | 0% | 0% | 16% | 0% | 14% | 6% | 14% | 0% | 10% | 0% | 15%
CCc1nc(-c2cccc(C)c2)c(-c2ccnc(NCc3ccccc3)c2)s1 | 0% | 1% | 0% | 9% | 1% | 6% | 0% | 0% | 0% | 2% | 0% | 1% | 0% | 0% | 0% | 0% | 0% | 0% | 0% | 8%

Reference: paper PMC5540273 (PLoS ONE, 2017)
